Source: PubChem BioAssay (EPA / NIEHS)
Inconclusive results are not listed. The source made the active and inactive calls. The calls were made as follows: active = hit-call score of the fitted dose curve at least 0.9, where 1 is the maximum; inconclusive = response in the unintended direction; inactive = score below 0.9.

Columns and labels:
[1] = target: human Tyrosine Protein Kinase Receptor Tie-2 (Tie2), TEK (gene 7010) (UniProt Q02763); assay: NVS_ENZ_hTie2: NovaScreen (NVS) Enzymatic Assay for human Tyrosine Protein Kinase Receptor Tie-2 (Tie2) (AID 2283225)
How it was run: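 Recombinant human Tie2 kinase activity was read cell-free by fluorescence with electrophoretic mobility shift, 1 hour after dosing. The screen used 25 uM in duplicate, then concentration-response up to 50 uM. Signal loss was scored against DMSO.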

[2] = target: human Vascular Endothelial Growth Factor Receptor 1 (VEGFR1), FLT1 (gene 2321) (UniProt P17948); assay: NVS_ENZ_hVEGFR1: NovaScreen (NVS) Enzymatic Assay for human Vascular Endothelial Growth Factor Receptor 1 (VEGFR1) (AID 2283226)
How it was run: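 Cell-free assay of recombinant human VEGFR1 kinase with substrate, measured 1 h after dosing; fluorescence with electrophoretic mobility-shift separation of substrate and product, referenced to DMSO; primary screen at 25 uM in duplicate, actives then run in concentration series.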

[3] = target: human Vascular Endothelial Growth Factor Receptor 2 (VEGFR2), KDR (gene 3791) (UniProt P35968); assay: NVS_ENZ_hVEGFR2: NovaScreen (NVS) Enzymatic Assay for human Vascular Endothelial Growth Factor Receptor 2 (VEGFR2) (AID 2283230)
How it was run: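 Cell-free recombinant VEGFR2 kinase, fluorescent substrate with electrophoretic mobility-shift separation; read 1 h after dosing. Screened at 25 uM in duplicate, hits to concentration-response up to 50 uM; loss-of-signal versus DMSO.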

[4] = target: human SRC Proto-Oncogene, Non-receptor Tyrosine Kinase (SRC), SRC (gene 6714) (UniProt P12931); assay: NVS_ENZ_hSRC: NovaScreen (NVS) Enzymatic Assay for human SRC Proto-Oncogene, Non-receptor Tyrosine Kinase (SRC) (AID 2283223)
How it was run: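 Cell-free kinase activity assay with fluorescent substrate, product separated by electrophoretic mobility shift, read 1 h after dosing. Duplicate single point at 25 uM, then concentration-response up to 50 uM; loss of signal versus DMSO.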

[5] = target: rabbit Imidazoline 2 Central (I2C), CKB (gene 100009085) (UniProt P00567); assay: NVS_ENZ_rabI2C: NovaScreen (NVS) Enzymatic Assay for rabbit Imidazoline 2 Central (I2C) (AID 2283228)
rabbit Imidazoline 2 Central (I2C), CKB (gene 100009085), sequence (P00567 whole entry, looked up): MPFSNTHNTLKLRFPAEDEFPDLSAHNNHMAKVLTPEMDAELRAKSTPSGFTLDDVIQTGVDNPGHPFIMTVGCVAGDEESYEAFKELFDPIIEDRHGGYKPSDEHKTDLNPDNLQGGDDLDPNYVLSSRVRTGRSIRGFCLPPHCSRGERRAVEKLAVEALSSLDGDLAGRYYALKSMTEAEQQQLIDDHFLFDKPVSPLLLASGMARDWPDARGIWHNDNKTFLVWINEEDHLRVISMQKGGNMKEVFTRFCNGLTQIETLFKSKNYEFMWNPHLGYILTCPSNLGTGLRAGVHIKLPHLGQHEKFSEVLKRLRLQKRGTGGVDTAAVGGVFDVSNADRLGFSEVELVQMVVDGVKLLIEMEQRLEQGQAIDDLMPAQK
How it was run: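 Rabbit brain membranes, cell-free; readout by filter-based scintillation counting 1.5 hours after dosing, loss of signal vs DMSO. Initial duplicate test at 25 uM, then concentration-response with 50 uM top concentration.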

[6] = target: sheep Cyclooxygenase-1 (Cox1), PTGS1 (gene 443551) (UniProt P05979); assay: NVS_ENZ_oCOX1: NovaScreen (NVS) Enzymatic Assay for sheep Cyclooxygenase-1 (Cox1) (AID 2283239);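 also: actives reduce cyclooxygenase activity so potencies are for inhibitors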
sheep Cyclooxygenase-1 (Cox1), PTGS1 (gene 443551), sequence (P05979 whole entry, looked up): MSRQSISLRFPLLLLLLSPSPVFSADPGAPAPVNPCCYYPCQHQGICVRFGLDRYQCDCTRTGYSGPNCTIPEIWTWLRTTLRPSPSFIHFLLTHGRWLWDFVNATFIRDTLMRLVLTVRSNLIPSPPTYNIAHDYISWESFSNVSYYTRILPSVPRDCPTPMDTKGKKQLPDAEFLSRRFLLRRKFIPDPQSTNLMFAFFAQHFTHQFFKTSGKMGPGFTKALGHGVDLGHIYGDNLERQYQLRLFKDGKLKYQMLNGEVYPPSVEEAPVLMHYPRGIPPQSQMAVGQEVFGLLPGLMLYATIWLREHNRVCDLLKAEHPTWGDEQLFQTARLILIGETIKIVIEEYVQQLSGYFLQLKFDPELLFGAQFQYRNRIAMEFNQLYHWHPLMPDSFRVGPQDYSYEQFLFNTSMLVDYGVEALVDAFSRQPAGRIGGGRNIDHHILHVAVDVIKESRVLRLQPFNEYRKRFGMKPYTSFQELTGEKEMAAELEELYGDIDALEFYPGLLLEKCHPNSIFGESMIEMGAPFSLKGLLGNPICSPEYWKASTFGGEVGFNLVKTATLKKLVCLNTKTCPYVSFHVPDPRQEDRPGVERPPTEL
How it was run: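 Colorimetric enzyme readout using sheep seminal-vesicle cyclooxygenase-1, measured 0.66 h post-dosing. Single-concentration duplicates at 25 uM first, then concentration series for actives, with DMSO as baseline and plate controls.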

[7] = target: human Vascular Endothelial Growth Factor Receptor 3 (VEGFR3), FLT4 (gene 2324) (UniProt P35916); assay: NVS_ENZ_hVEGFR3: NovaScreen (NVS) Enzymatic Assay for human Vascular Endothelial Growth Factor Receptor 3 (VEGFR3) (AID 2283229)
How it was run: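 Cell-free recombinant VEGFR3 kinase reaction with fluorescent substrate, read 1 h after dosing by electrophoretic mobility shift separation of substrate and product. Single-concentration duplicate screen at 25 uM, then concentration-response up to 50 uM; loss of activity versus DMSO.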

[8] = target: rat Constitutive Nitric Oxide Synthase (CNOS), Nos1 (gene 24598) (UniProt P29476); assay: NVS_ENZ_rCNOS: NovaScreen (NVS) Enzymatic Assay for rat Constitutive Nitric Oxide Synthase (CNOS) (AID 2283236)
How it was run: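 Enzyme activity in rat brain membrane preparation, read 1 h after dosing by filter-based radiometric scintillation counting. Primary screen in duplicate at 25 uM; actives (e.g., ≥30% inhibition) then run in concentration-response up to 50 uM.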

[9] = NVS_GPCR_bNPY_NonSelective: NovaScreen (NVS) G Protein-Coupled Receptor Assay for bovine Neuropeptide Y (NPY) Receptor, Non-selective Binding (AID 2283245)
How it was run: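 Bovine hippocampal membranes incubated 1 hour with radioligand and test chemical. Bound ligand measured by filter-based scintillation counting. Single-concentration screen at 25 uM in duplicate, then concentration-response up to 50 uM.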

[10] = system: rat Monoamine Oxidase, MAO-A, Peripheral (MAOAP), gene 29253; assay: NVS_ENZ_rMAOAP: NovaScreen (NVS) Enzymatic Assay for rat Monoamine Oxidase, MAO-A, Peripheral (MAOAP) (AID 2283237)
How it was run: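 Rat liver mitochondrial membranes served as the MAO-A source, with enzyme activity measured by radiometric scintillation counting 1.17 hours after dosing. Loss of signal was fitted against DMSO; primary screen used 25 uM in duplicate, follow-up used concentration series.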

[11] = target: bovine Dopamine Receptor (DR), Non-selective Binding, DRD1 (gene 281125) (UniProt Q95136); assay: NVS_GPCR_bDR_NonSelective: NovaScreen (NVS) G Protein-Coupled Receptor Assay for bovine Dopamine Receptor (DR), Non-selective Binding (AID 2283241)
bovine Dopamine Receptor (DR), Non-selective Binding, DRD1 (gene 281125), sequence (Q95136 whole entry, looked up): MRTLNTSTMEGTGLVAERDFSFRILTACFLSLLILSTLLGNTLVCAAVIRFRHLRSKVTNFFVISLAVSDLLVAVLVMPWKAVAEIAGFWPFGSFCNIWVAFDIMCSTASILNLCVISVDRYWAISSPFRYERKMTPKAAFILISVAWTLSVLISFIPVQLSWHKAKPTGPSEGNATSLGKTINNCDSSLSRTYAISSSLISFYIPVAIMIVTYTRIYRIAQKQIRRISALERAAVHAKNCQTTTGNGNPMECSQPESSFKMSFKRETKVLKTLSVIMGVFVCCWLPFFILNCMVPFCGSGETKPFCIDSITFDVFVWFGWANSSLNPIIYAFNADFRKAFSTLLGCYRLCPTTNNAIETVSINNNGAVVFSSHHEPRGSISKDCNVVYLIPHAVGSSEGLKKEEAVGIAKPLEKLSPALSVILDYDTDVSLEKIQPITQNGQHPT
How it was run: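 Bovine striatal membranes; radioligand displacement read by filtration and scintillation counting 1 h after dosing, loss of signal vs DMSO. Screened in duplicate at 25 uM, then concentration-response for hits.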

[12] = system: rat Monoamine Oxidase, MAO-A, Central (MAOAC), gene 29253; assay: NVS_ENZ_rMAOAC: NovaScreen (NVS) Enzymatic Assay for rat Monoamine Oxidase, MAO-A, Central (MAOAC) (AID 2283243);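 also: potency refers to inhibition seen as signal drop below DMSO baseline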
How it was run: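 Inhibition of rat brain-derived MAO-A was read by scintillation counting after 1.5 h exposure. Compounds screened first at 25 uM in duplicate, then in dose series if active.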

[13] = target: Adenosine receptor A1 (Bos taurus) (UniProt P28190); assay: NVS_GPCR_bAdoR_NonSelective: NovaScreen (NVS) G Protein-Coupled Receptor Assay for bovine Adenosine Receptor (AdoR), Non-selective Binding (AID 2283244)
Adenosine receptor A1 (Bos taurus), sequence (P28190 whole entry, looked up): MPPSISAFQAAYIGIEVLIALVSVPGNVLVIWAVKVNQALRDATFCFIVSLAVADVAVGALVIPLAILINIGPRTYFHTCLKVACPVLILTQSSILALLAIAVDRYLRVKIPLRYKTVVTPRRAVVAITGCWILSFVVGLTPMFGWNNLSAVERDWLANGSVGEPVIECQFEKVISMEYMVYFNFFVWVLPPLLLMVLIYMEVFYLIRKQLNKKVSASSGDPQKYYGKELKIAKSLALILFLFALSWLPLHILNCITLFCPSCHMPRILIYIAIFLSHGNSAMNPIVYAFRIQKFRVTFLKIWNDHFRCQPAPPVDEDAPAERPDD
How it was run: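 Bovine striatal membranes, radioligand displacement binding, 1 h after dosing, filter-based scintillation counting. Screened in duplicate at 25 uM, then concentration-response up to 50 uM; loss of specific binding relative to DMSO.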

[14] = target: rat Acetylcholinesterase (AChE), Ache (gene 83817) (UniProt P37136); assay: NVS_ENZ_rAChE: NovaScreen (NVS) Enzymatic Assay for rat Acetylcholinesterase (AChE) (AID 2283233)
rat Acetylcholinesterase (AChE), Ache (gene 83817), sequence (P37136 whole entry, looked up): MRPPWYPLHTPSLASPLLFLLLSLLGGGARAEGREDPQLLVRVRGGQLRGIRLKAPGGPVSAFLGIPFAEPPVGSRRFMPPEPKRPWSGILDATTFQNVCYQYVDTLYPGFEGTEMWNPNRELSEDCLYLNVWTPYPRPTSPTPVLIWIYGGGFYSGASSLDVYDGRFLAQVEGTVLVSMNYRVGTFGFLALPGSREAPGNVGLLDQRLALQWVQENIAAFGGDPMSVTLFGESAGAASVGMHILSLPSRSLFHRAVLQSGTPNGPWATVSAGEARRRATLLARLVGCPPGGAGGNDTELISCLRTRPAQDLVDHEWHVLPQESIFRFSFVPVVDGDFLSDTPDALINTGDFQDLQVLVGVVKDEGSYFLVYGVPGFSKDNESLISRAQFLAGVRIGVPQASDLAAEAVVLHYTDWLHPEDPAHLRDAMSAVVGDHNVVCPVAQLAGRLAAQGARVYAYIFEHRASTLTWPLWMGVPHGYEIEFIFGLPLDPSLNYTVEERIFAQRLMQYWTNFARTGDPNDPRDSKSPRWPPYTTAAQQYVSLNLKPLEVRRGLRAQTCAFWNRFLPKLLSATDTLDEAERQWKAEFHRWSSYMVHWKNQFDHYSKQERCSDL
How it was run: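 Rat brain membrane acetylcholinesterase activity measured colorimetrically 0.33 h after compound addition, loss of signal relative to DMSO. Primary screen in duplicate at 25 uM; actives re-run as concentration-response with 50 uM top concentration.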

[15] = target: rat Monoamine Oxidase, MAO-B, Central (MAOBC), Maob (gene 25750) (UniProt P19643); assay: NVS_ENZ_rMAOBC: NovaScreen (NVS) Enzymatic Assay for rat Monoamine Oxidase, MAO-B, Central (MAOBC) (AID 2283238)
rat Monoamine Oxidase, MAO-B, Central (MAOBC), Maob (gene 25750), sequence (P19643 whole entry, looked up): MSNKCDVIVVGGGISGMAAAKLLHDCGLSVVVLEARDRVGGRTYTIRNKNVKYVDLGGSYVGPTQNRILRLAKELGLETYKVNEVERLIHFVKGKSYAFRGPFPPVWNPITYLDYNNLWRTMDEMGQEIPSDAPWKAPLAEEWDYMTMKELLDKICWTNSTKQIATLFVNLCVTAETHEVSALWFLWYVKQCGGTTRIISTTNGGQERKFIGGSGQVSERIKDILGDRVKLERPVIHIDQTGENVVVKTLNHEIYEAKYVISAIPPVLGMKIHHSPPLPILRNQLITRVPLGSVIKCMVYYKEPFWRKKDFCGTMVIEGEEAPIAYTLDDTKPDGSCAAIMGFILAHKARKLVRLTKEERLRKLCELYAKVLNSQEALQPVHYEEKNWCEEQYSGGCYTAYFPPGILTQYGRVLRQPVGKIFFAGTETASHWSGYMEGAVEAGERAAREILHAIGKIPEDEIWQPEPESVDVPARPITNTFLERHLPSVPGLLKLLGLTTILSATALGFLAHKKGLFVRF
How it was run: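 Rat brain tissue extract served as the cell-free MAO-B source; enzyme activity was read by scintillation counting 1.17 hours after compound addition. Loss of signal versus DMSO baseline was fitted; primary single-concentration screen at 25 uM, follow-up concentration-response up to 50 uM.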

[16] = target: rat Catechol-O-Methyl Transferase (COMT), Comt (gene 24267) (UniProt P22734); assay: NVS_ENZ_rCOMT: NovaScreen (NVS) Enzymatic Assay for rat Catechol-O-Methyl Transferase (COMT) (AID 2283235)
rat Catechol-O-Methyl Transferase (COMT), Comt (gene 24267), sequence (P22734 whole entry, looked up): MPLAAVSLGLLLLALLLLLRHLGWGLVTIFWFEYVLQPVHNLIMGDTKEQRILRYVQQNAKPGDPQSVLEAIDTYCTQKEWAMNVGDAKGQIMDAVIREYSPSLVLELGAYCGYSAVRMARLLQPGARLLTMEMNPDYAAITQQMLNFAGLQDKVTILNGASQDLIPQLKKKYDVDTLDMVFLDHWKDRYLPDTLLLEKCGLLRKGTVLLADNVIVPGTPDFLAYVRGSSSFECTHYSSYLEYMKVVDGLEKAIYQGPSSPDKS
How it was run: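 Cell-free enzyme activity with protein extracted from rat dorsal striatum, measured by HPLC with absorbance detection. Compounds screened at 25 uM in duplicate; actives then run in concentration-response up to 50 uM, loss of signal versus DMSO.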

[17] = target: rat Adenylate Cyclase, Forskolin Stimulated, Adcy5 (gene 64532) (UniProt Q04400); assay: NVS_ENZ_rACFSKBinding: NovaScreen (NVS) Enzymatic Assay for rat Adenylate Cyclase, Forskolin Stimulated (AID 2283232)
rat Adenylate Cyclase, Forskolin Stimulated, Adcy5 (gene 64532), sequence (Q04400 whole entry, looked up): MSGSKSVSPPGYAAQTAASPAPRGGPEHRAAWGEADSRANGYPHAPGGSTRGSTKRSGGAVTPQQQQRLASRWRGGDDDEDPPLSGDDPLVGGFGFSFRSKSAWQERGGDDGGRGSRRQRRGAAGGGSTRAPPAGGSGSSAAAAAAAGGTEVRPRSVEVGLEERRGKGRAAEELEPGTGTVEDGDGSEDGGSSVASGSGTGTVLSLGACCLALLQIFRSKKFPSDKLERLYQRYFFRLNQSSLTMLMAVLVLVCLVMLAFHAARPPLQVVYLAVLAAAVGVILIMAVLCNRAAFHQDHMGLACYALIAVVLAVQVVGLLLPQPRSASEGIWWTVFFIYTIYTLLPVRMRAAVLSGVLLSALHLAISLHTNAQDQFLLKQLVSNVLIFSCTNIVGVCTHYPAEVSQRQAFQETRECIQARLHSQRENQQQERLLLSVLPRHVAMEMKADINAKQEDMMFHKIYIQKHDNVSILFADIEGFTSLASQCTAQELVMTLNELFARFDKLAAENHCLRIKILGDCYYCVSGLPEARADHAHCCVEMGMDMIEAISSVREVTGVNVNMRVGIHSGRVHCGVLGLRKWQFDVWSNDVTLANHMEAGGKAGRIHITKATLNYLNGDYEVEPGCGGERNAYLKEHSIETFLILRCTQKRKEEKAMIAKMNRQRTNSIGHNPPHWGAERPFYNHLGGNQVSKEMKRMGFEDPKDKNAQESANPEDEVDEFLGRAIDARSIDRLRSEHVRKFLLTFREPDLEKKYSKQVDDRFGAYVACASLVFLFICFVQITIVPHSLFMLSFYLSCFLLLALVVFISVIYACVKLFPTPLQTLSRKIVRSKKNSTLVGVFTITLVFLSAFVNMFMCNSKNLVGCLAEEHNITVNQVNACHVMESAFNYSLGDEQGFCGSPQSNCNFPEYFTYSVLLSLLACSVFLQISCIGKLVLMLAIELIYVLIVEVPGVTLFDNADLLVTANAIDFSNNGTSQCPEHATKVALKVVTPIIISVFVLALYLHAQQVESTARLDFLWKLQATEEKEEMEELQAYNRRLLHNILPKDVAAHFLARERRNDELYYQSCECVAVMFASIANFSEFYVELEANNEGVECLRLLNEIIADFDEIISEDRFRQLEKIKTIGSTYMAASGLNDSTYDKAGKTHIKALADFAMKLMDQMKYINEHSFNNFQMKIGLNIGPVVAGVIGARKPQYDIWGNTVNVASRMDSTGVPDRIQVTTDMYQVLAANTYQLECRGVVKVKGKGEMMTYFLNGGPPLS
How it was run: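 Rat forebrain membrane preparation, cell-free, read 1 h after dosing by filter-based scintillation counting. Primary screen in duplicate at 25 uM; actives (e.g. ≥30% inhibition) rerun in concentration-response up to 50 uM; fit versus DMSO.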

[18] = target: sheep Cyclooxygenase-2 (Cox2), PTGS2 (gene 443460) (UniProt P79208); assay: NVS_ENZ_oCOX2: NovaScreen (NVS) Enzymatic Assay for sheep Cyclooxygenase-2 (Cox2) (AID 2283231)
sheep Cyclooxygenase-2 (Cox2), PTGS2 (gene 443460), sequence (P79208 whole entry, looked up): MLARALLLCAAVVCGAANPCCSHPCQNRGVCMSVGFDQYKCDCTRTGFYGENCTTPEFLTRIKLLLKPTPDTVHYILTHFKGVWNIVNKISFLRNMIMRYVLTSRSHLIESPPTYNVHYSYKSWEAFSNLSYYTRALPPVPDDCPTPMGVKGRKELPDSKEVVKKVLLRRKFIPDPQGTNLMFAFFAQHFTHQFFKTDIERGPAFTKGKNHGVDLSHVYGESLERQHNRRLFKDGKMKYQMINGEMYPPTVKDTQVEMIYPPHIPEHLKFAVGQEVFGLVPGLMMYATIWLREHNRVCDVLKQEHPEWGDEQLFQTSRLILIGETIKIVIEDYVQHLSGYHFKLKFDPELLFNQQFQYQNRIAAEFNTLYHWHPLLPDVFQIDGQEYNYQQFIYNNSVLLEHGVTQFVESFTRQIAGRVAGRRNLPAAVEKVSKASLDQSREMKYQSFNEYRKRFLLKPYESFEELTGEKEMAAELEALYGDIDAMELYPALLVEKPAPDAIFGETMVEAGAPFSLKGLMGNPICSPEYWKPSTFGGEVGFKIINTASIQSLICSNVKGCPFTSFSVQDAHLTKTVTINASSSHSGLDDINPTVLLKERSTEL
How it was run: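 Enzyme extracted from ovine placenta tested cell-free; activity read colorimetrically by absorbance 0.66 hour after dosing. Primary screen in duplicate at 25 uM; hits rerun as concentration series to 50 uM, loss of signal versus DMSO baseline.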

[19] = system: bovine Angiotensin II Receptor Type 2 (AT2), gene 407157; assay: NVS_GPCR_bAT2: NovaScreen (NVS) G Protein-Coupled Receptor Assay for bovine Angiotensin II Receptor Type 2 (AT2) (AID 2283240)
How it was run: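 Radioligand displacement on bovine cerebellar membranes, 1 hour incubation, filter-based scintillation counting; loss of signal vs DMSO. Duplicate single-point screen at 25 uM, then concentration-response to 50 uM maximum.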

For CCN(CC)N=O, the outcome [1] was “inactive”, the outcome [2] was “inactive” and the outcome [3] was “inactive”.
With Cc1ccc(N)c(N)c1 the outcome [4] was “inactive”, the outcome [5] was “inactive” and the AC50 [6] was 42 µM (active).
With COc1cc(C=O)cc2c1[C@H](COC(N)=O)[C@]1(OC(C)=O)ON2C[C@H]2[C@@H]1N2C(C)=O the outcome [7] was “inactive” and the outcome [3] was “inactive”.
In the case of CCCCOC(=O)c1ccccc1C(=O)OCc1ccccc1, the outcome [8] is reported as “inactive”.
For O=C(Nc1ccccc1)c1ccccc1I, the outcome [9] was “inactive”.
In the case of [Cl-].[Cl-].[Hg+2], the AC50 [10] is reported as 3.19 µM (active), the AC50 [6] is reported as 2.97 µM (active) and the AC50 [11] is reported as 11.6 µM (active). The outcome [12] was “inactive”, the AC50 [13] was 19.1 µM (active) and the AC50 [9] was 12 µM (active).
With Cc1cccc(N)c1N the outcome [14] was “inactive” and the outcome [6] was “inactive”.
For COP(=S)(OC)SCN1C(=O)c2ccccc2C1=O, the outcome [14] was “inactive”, the AC50 [8] was 3.44 µM (active) and the outcome [15] was “inactive”.
With CS(=O)(=O)NC(=O)c1cc(Oc2ccc(C(F)(F)F)cc2Cl)ccc1[N+](=O)[O-] the outcome [13] was “inactive”.
With Cc1cc(N=Nc2ccccc2C)ccc1N the AC50 [16] was 0.643 µM (active), the AC50 [15] was 25 µM (active) and the AC50 [6] was 11.8 µM (active).
In the case of O=[N+]([O-])C(Br)(CO)CO, the AC50 [17] is reported as 21.3 µM (active), the AC50 [14] is reported as 35.2 µM (active) and the AC50 [15] is reported as 35.6 µM (active). The AC50 [13] was 16.5 µM (active).
For CCCCCCCCCCCCCN1CC(C)OC(C)C1 (stereo not given), the AC50 [16] was 20.8 µM (active) and the outcome [13] was “inactive”.
With Clc1ccccc1Cl the outcome [6] was “inactive”.
In the case of CC(O)CCO (stereo not given), the outcome [18] is reported as “inactive”.
With CN(C)[C@@H]1C(=O)C(C(N)=O)=C(O)[C@@]2(O)C(=O)C3=C(O)c4c(O)cccc4[C@@](C)(O)[C@H]3C[C@@H]12 the AC50 [18] was 11.4 µM (active), the AC50 [16] was 2.73 µM (active) and the outcome [15] was “inactive”. For the same molecule, the outcome [6] was “inactive”.
With CCOc1cccc(C2(N3CCN(c4ccccc4)CC3)CCC(C)CC2)c1 (stereo not given) the AC50 [10] was 13.7 µM (active), the AC50 [12] was 4.53 µM (active) and the outcome [13] was “inactive”.
For C1=Cc2cccc3cccc1c23, the AC50 [6] was 15.7 µM (active).
In the case of CC(C)(C)OOC(=O)c1ccccc1, the outcome [18] is reported as “inactive” and the outcome [15] is reported as “inactive”.
For CCC[CH2][Sn]([Cl])([CH2]CCC)[CH2]CCC, the AC50 [17] was 41 µM (active), the AC50 [19] was 18.2 µM (active) and the AC50 [11] was 9.14 µM (active). For the same molecule, the AC50 [9] was 3.07 µM (active).
With CCN(CC)CCO the outcome [10] was “inactive”.
In the case of Nc1ccc(Oc2ccc(N)cc2)cc1, the AC50 [12] is reported as 11.3 µM (active).
For CC(C)(C)OOC(C)(C)CCC(C)(C)OOC(C)(C)C, the outcome [10] was “inactive”.
For CN(C)c1ccccc1, the outcome [18] was “inactive”.
In the case of Nc1ccc(Cl)cc1N, the AC50 [6] is reported as 4.69 µM (active), the outcome [12] is reported as “inactive” and the outcome [13] is reported as “inactive”.
For CCCCCCCCOC(=O)c1ccc(C(=O)OCCCCCCCC)c(C(=O)OCCCCCCCC)c1, the outcome [14] was “inactive”.
In the case of c1ccc2c(c1)-c1cccc3cccc-2c13, the outcome [6] is reported as “inactive”.
In the case of C=CCc1ccc2c(c1)OCO2, the outcome [8] is reported as “inactive”.
For O=P(OCCCl)(OCCCl)OCCCl, the outcome [18] was “inactive”.
With CCCCCCCCn1sccc1=O the AC50 [17] was 26 µM (active) and the outcome [9] was “inactive”.
